# Assay outcomes (PubChem)
# ELG1 genotoxic = qHTS screen for small molecules that induce genotoxicity in human embryonic kidney (HEK293T) cells expressing luciferase-tagged ELG1. HEK293T ELG1-luciferase reporter, luminescence, 16 h. actives 1.3% (n = 330,000). Potency, µM (series often up to 46 µM), for the others: top-dose activity change, positive = activation, usual class: activators. AID 504466, 2011; further: % of control where 0% means no effect; nearly all actives have a fitted effect of over 60% in size
#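 Luminescence read-out: rising ELG1-luciferase signal, reflecting elevated ELG1 protein under genetic stress, flags genotoxic compounds. Cells were treated for 16 hr at 37 °C before ONE-Glo detection.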
# Rab9 promoter act = qHTS Assay for Rab9 Promoter Activators. actives 2.8% (n = 320,000). AID 485297, 2010. Potency, µM (series often up to 9.22 µM), for inactives: top-dose activation, negative = inhibition, actives largely listed as activators. Huh7 Rab9 promoter-luciferase reporter, luminescence, 24 h; further: % of control where 0% means no effect; nearly all actives have a fitted effect of over 60% in size
#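 Huh7 reporter line, Rab9 promoter upstream of luciferase. Compound exposure 24 h at 37 °C in reduced-serum medium with 10% FBS. Read-out: luminescence.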
# FLuc counter = qHTS profiling assay for firefly luciferase inhibitor/activator using purifed enzyme and Km concentrations of substrates (counterscreen for miR-21 project); Luciferin 4-monooxygenase (Photinus pyralis), P08659; purified FLuc, Km substrates, luminescence inhibition; Potency, µM (top dose mostly 57.5 µM), inactives show at the highest dose activity change, negative = inhibition, actives largely listed as inhibitors; actives 6.9% (n = 360,000); AID 588342, 2011;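 further: plate controls were vehicle for no effect and reference inhibitor for full effect; nearly all actives have a fitted effect of over 55% in size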
# Target sequence (P08659 whole entry, looked up): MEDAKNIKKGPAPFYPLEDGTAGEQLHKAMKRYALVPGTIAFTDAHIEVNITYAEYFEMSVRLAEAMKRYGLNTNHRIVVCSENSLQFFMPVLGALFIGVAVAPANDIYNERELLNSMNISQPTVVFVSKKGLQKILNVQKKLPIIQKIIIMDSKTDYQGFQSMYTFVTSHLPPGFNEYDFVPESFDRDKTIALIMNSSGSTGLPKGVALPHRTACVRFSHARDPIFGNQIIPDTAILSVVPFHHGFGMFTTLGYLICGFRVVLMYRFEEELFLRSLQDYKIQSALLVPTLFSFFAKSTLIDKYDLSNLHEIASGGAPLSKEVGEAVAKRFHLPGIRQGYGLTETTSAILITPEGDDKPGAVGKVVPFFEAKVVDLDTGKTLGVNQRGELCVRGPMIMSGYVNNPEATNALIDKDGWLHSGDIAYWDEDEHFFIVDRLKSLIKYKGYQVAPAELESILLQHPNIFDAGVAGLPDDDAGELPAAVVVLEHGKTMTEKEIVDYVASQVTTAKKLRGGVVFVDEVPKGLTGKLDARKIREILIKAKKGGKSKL
#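 Biochemical qHTS of compounds, final roughly 60 µM downward over six points, against 10 nM purified firefly luciferase using Km concentrations of substrates (10 uM D-luciferin, 10 uM ATP) in Tris acetate pH 7.5 buffer; luminescence output.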
# NPC1 promoter act = qHTS Assay for NPC1 Promoter Activators; Huh7 NPC1 promoter luciferase reporter, 24 h; Potency, µM (doses to about 9.22 µM), for inactives: top-dose activation, hits mostly activators; actives 2.4% (n = 320,000); AID 485313, 2010; further: % of control where 0% means no effect; nearly all actives have a fitted effect of over 60% in size
#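 Luminescence read-out of NPC1 promoter-driven luciferase in stably transfected Huh7 cells; compounds delivered in DMSO and left 24 h at 37C, 5% CO2, qHTS titration format.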
# SMN2 splice up = qHTS Assay for Enhancers of SMN2 Splice Variant Expression; HEK293 SMN2-luciferase splicing reporter, luminescence, 30-36 h; actives 2.8% (n = 210,000); Potency, µM (doses to about 46.1 µM), inactives show at the top dose activity change, positive = activation, most hits filed as activators; further: % of control where 0% means no effect; nearly all actives have a fitted effect of over 55% in size
#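 HEK293 cells carry an SMN2 […]–luciferase reporter in which exon 7 inclusion puts luciferase in frame. Cells were plated 10-12 h before compound addition, then incubated 30-36 h at 37C. ONE-Glo luminescence was read; sodium butyrate at 4.5 mM final served as control.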
# An asterisk follows results filed as active; u = inconclusive; x = no result given; ! = not active in a repeat; [ ] = remark or other dose. Shown are actives, neighbours in structure and some others; about 7.5% of the full set was active somewhere. The call rests on the fitted dose curve; in most records, active means well fitted curve in the direction sought with a large enough effect; inconclusive means small, poorly fitted or top-dose-only effect, or another doubt; inactive means no such curve, though single readings can be large; an effect the other way counts as inactive or inconclusive. Potency means the concentration at half of the fitted maximal effect.
SMILES,ELG1 genotoxic,Rab9 promoter act,FLuc counter,NPC1 promoter act,SMN2 splice up
CN(C(=O)c1ccccn1)c1nnc(-c2cnccn2)s1,u,u,10.7µM*,u,x
CCn1c(Cn2nnc(-c3ccccc3)n2)nnc1SCC(=O)Nc1ccc(C(C)=O)cc1,14.1%,23.9%,19µM*,u,13.8%
Cc1ccc(NC(=O)Cn2c(=O)n(Cc3ccco3)c(=N)c3c4c(sc32)COC(C)(C)C4)cc1,-10.5%,-1.6%,0.0%,2.1%,28.2%
O=C1/C(=C/c2ccccc2)Nc2ccccc21,-0.8%,1.6%,4.26µM*,-3.2%,-23.9%
CCc1ccc(C(=O)Nc2cc3c(cc2Cl)OCCCO3)cc1,u,1.58µM*,6.01µM*,1.78µM*,25.1µM*
COc1ccc(-c2cc(CCCC(=O)NCCc3ccccc3)no2)cc1,5.9%,u,7.57µM*,u,x
Nc1c(-c2ccc(Cl)cc2)cnc2c(-c3ccc(F)cc3)cnn12,7.3µM*,0.501µM*,1.51µM*,0.562µM*,x
CN1CC(=O)N(CC(=O)Nc2ccc(F)cc2)c2ccccc2C1=O,-3.3%,-6.2%,0.4%,1.4%,0.5%
CN1CCN(CC(=O)Nc2nc3ccccc3s2)CC1,3.4%,14.4%,-1.3%,-3.0%,x
COc1ccc(/C(N)=N/OC(=O)CCC2CCCC2)cc1OC,9.3%,1.6%,u,-6.6%,x
O=C(NC1CC1)c1cc(-c2cccs2)on1,x,x,10.7µM*,x,x
Cc1ccccc1C(=O)c1ccc2c(c1)n(C)c(=O)n2C,u,15.3%,0.8%,9.0%,1.8%
COc1ccc(C(=O)CCC(=O)Nc2ccc(N3CCN(C)CC3)cc2)cc1OC,-0.9%,-3.5%,-13.8%,-3.3%,x
c1ccc(Cc2nc3ccccc3o2)cc1,14.8%,7.4%,19µM*,0.7%,-2.8%
CN(C)c1cc(N/N=C\c2ccccc2)nc(N(C)C)n1,-8.0%,-10.0%,u,10.5%,x
C/C=C/c1ccc(OCCSc2nc(C)cc(=O)[nH]2)c(OC)c1,u,9.2%,13.5µM*,-7.4%,10.0%
CCOc1ccc(N2CC(c3nc4ccccc4n3CCCOc3ccccc3OC)CC2=O)cc1 (configuration not stated),x,x,u,x,4.0%
COCc1cc(=O)n2[nH]c(-c3cccc(Br)c3)cc2n1,11.2µM*,21.7%,u,28.8%,u
Cc1cc(C)nc(Nc2n[nH]c(-c3ccc(C(C)(C)C)cc3)n2)n1,2.9%,-3.6%,1.69µM*,12.3%,-56.0%
Cc1ccccc1N(C(=O)Cc1cccs1)C(C(=O)NCC1CCCO1)c1cccnc1 (configuration not stated),-0.6%,-3.0%,-3.5%,-2.0%,2.6%
COc1ccc(CNc2ccc(C)c(C)c2)cc1,u,u,15.1µM*,u,25.3%
CCCn1c(N)c(N(CCOC)C(=O)c2ccc([N+](=O)[O-])c(C)c2)c(=O)[nH]c1=O,2.3%,4.8%,-3.4%,-1.9%,x
CCOC(=O)CCNC(=O)CCNC(=O)C(c1ccccc1)c1ccccc1,-2.4%,-13.3%,3.2%,1.1%,x
O=C(Nc1cccc(-c2csc(Nc3cccc(C(F)(F)F)c3)n2)c1)c1cc([N+](=O)[O-])cc(C(F)(F)F)c1,-5.1%,-14.9%,2.9%,-18.1%,x
NS(=O)(=O)c1ccc(N=Nc2c(-c3ccccc3)[nH]n(-c3nc(-c4ccccc4)cs3)c2=O)cc1,-13.9%,-13.3%,0.3%,-12.6%,-79.0%
SMILES,ELG1 genotoxic,Rab9 promoter act,FLuc counter,NPC1 promoter act,SMN2 splice up
Cc1nc(-c2ccc(NC(=O)Cc3ccccc3)cc2)cs1,8.2%,u,8.49µM*,u,x
O=C1Nc2cc(C(F)(F)F)ccc2N2CCCCC12 (configuration not stated),-5.5%,-1.2%,4.4%,2.2%,x
O=C(Nc1ccccc1)Nc1cccc2cccnc12,6.31µM*,23.4%,6.01µM*,2.7%,14.1µM*
CC(NC(=O)COC(=O)CNC(=O)c1ccc(-c2ccccc2)cc1)c1ccccc1 (configuration not stated),-2.0%,8.9%,16.9µM*,6.5%,x
CCCC(=O)c1ccc(-c2ccccc2)cc1,u,-0.1%,16.9µM*,5.9%,u
Cc1cccc(CCNS(=O)(=O)c2ccc3c(c2)NC(=O)C(C)S3)c1 (configuration not stated),-4.9%,-0.2%,0.7%,-1.4%,x
COc1ccc(C(=O)c2ccccc2)c(O)c1,u,-3.4%,u,1.8%,-18.4%
CCN(CC)S(=O)(=O)c1cc(C(=O)O)ccc1OC,0.0%,-3.1%,2.7%,8.2%,x
CC(C)C1CC(=O)NC(SCC(=O)Nc2ccc(Br)cc2)=C1C#N (configuration not stated),-1.6%,u,4.6%,13.0%,-26.7%
CC(C)c1ccc(-c2nc3ccccc3s2)cc1,-8.6%,-37.0%,0.0757µM*,-17.6%,x
CCN(CC)S(=O)(=O)c1cc(NC(=O)c2n[nH]c(=O)c3ccccc23)ccc1C,-11.8%,u,23.9µM*,6.1%,-25.7%
CC(C)(C)NC(=O)Nc1ccc(Br)cc1,u,2.51µM*,15.1µM*,u,x
CO/N=C/C(C#N)=C/c1ccc(OC)c(OC)c1,6.7%,-0.1%,-2.7%,-3.4%,-14.1%
COC(=O)c1nc(NC(=S)NC(=O)c2cccs2)sc1C,u,u,10.7µM*,u,x
N/C(=N\OC(=O)c1ccc(Cl)cc1)c1ccc(Cl)cc1,u,u,3.01µM*,u,u
Clc1ccc(C2=NN=C3COc4ccccc4N3C2)cc1,-4.1%,-2.6%,-17.7%,-0.5%,-19.8%
CC(C)C(=O)Nc1nc(-c2ccccc2)ns1,u,2.82µM*,15.1µM*,3.55µM*,2.24µM*
CCOc1cc(C(=O)Nc2ccon2)cc(OCC)c1OCC,1.5%,3.9%,4.9%,-3.5%,1.5%
Cc1noc(C)c1COc1ccc(C(=O)OCC(=O)c2ccc3c(c2)OCCO3)cc1,11.8%,2.4%,-15.3%,-1.8%,-32.8%
O=C(NNC(=O)c1ccccc1O)c1ccc(Cl)cc1,u,u,9.53µM*,u,17.7%
COc1ccc(NCc2c(O)ccc3ccccc23)cc1,x,x,x,x,-9.6%[9.22 µM]
CS(=O)(=O)c1ccc2sc(NC(=O)c3cc4ccccc4o3)nc2c1,1.8%,u,2.69µM*,u,x
